According to the antibiotic and cytotoxicity screens of Wong et al. (2023):
Hit rate of the full screen: of about 39,000 compounds, about 3,300 (8.5%) were called active. The list comes from a sample in which actives are over-represented; it also holds similar structures and randomly drawn compounds.

Each compound was assayed on HepG2 (assay: cytotoxicity call (relative viability < 0.9)). Conditions: 10 µM.
In the case of `Cc1ccc(S(=O)(=O)N(C)C[C@H]2Oc3ccc(NC(=O)Nc4cccc5ccccc45)cc3CC(=O)N([C@@H](C)CO)C[C@@H]2C)cc1`, the cytotoxicity call is reported as “inactive”. With `C[C@@H]1CN([C@@H](C)CO)C(=O)c2cc(NC(=O)NC3CCCCC3)ccc2O[C@H]1CN(C)C(=O)Nc1cccc2ccccc12` the cytotoxicity call was “inactive”. `CCCCCCCCCCCCCCCC(=O)OCC(NC(=O)C(Cl)Cl)C(O)c1ccc([N+](=O)[O-])cc1` (stereo unspecified) was tested, and the cytotoxicity call was “inactive”. For `C[C@H](CO)N1C[C@H](C)[C@H](CN(C)S(=O)(=O)c2cccs2)Oc2ccc(NC(=O)CCN3CCOCC3)cc2CC1=O`, the cytotoxicity call was “inactive”. `COCCOC(=O)N1C(=O)[C@@]2(c3cc(C#CCC(C(=O)OC)C(=O)OC)ccc31)[C@H](C(=O)NC[C@H](O)c1ccccc1)[C@H]1C(=O)O[C@H](c3ccccc3)[C@H](c3ccccc3)N1[C@@H]2c1ccc(OCCO)cc1` was tested, and the cytotoxicity call was “inactive”. For `COc1cc(O)c2c(=O)cc(C)oc2c1CC=C(C)C`, the cytotoxicity call was “inactive”. In the case of `C[C@H]1CN([C@@H](C)CO)C(=O)c2cc(C#Cc3ccc(F)cc3)cnc2O[C@@H]1CN(C)Cc1ccccn1`, the cytotoxicity call is reported as “inactive”. In the case of `O=C(C[C@@H]1C[C@@H]2c3cc(NC(=O)c4ccc5c(c4)OCO5)ccc3O[C@@H]2[C@H](CO)O1)NCc1ccccn1`, the cytotoxicity call is reported as “inactive”. For `C[C@@H]1CN([C@@H](C)CO)S(=O)(=O)c2ccc(C#CC3(O)CCCC3)cc2O[C@H]1CN(C)C(=O)c1ccccc1`, the cytotoxicity call was “inactive”. With `CS(=O)(=O)N1CCn2cc(Cn3cccn3)nc2C1` the cytotoxicity call was “inactive”. For `CN(Cc1ccc(C(C)(C)C)cc1)Cc1cccc2ccccc12`, the cytotoxicity call was “inactive”. For `COc1ccc(S(=O)(=O)N(C)C[C@H]2Oc3ccc(NC(=O)CCC(F)(F)F)cc3CC(=O)N([C@@H](C)CO)C[C@H]2C)cc1`, the cytotoxicity call was “inactive”. `C[C@H](CO)N1C[C@H](C)[C@H](CN(C)C(=O)Nc2cccc3ccccc23)Oc2ccc(NC(=O)Nc3ccccc3)cc2CC1=O` was tested, and the cytotoxicity call was “inactive”. `NCC(O)c1ccc(O)c(O)c1.O=C(O)C(O)C(O)C(=O)O` (stereo unspecified) was tested, and the cytotoxicity call was “active”. With `C[C@@H]1CCCCO[C@H](CN(C)Cc2ccc3c(c2)OCO3)[C@H](C)CN([C@@H](C)CO)C(=O)c2cc(NS(=O)(=O)c3ccccc3)ccc2O1` the cytotoxicity call was “active”. `C[C@H]1CN([C@@H](C)CO)S(=O)(=O)c2ccc(C3=CCCC3)cc2O[C@@H]1CN(C)S(=O)(=O)c1cn(C)cn1` was tested, and the cytotoxicity call was “inactive”. In the case of `C[C@@H]1CN([C@H](C)CO)C(=O)c2cc(NC(=O)Nc3ccc(F)cc3)ccc2O[C@H]1CN(C)Cc1ccc(Oc2ccccc2)cc1`, the cytotoxicity call is reported as “active”. `C[C@@H]1CCCCO[C@H](CN(C)Cc2ccc(C(F)(F)F)cc2)[C@H](C)CN([C@H](C)CO)C(=O)c2cc(NS(=O)(=O)c3cccs3)ccc2O1` was tested, and the cytotoxicity call was “active”. With `COc1ccc(NC(=O)N(C)C[C@H]2OCCCC[C@@H](C)Oc3ccc(NS(=O)(=O)c4c(C)noc4C)cc3C(=O)N([C@H](C)CO)C[C@@H]2C)cc1` the cytotoxicity call was “inactive”. In the case of `CCN(CC)CCOCCOC(=O)C1(c2ccccc2)CCCC1.O=C(O)CC(O)(CC(=O)O)C(=O)O`, the cytotoxicity call is reported as “active”. In the case of `O=C(C[C@@H]1CC[C@H]2[C@@H](COC[C@@H](O)CN2C(=O)Nc2ccc(Cl)cc2)O1)NCCc1ccncc1`, the cytotoxicity call is reported as “inactive”. For `Cc1cccnc1[C@@H](NC(=O)C1CCN(CCOc2ccc(Cl)cc2Cl)CC1)c1ccc(F)cc1`, the cytotoxicity call was “inactive”. In the case of `COc1ccc(NC(=O)Nc2cccc3c2O[C@@H](CN(C)Cc2ccc(Oc4ccccc4)cc2)[C@@H](C)CN([C@H](C)CO)C3=O)cc1`, the cytotoxicity call is reported as “active”. `C[C@@H]1CN([C@H](C)CO)C(=O)c2cc(NS(C)(=O)=O)ccc2O[C@H]1CN(C)C(=O)Nc1ccc2c(c1)OCO2` was tested, and the cytotoxicity call was “inactive”. In the case of `C[C@H]1CCCCO[C@H](CN(C)Cc2ccc3c(c2)OCO3)[C@@H](C)CN([C@@H](C)CO)C(=O)c2cc(NC(=O)Nc3cccc4ccccc34)ccc2O1`, the cytotoxicity call is reported as “active”. For `C[C@@H]1CCCCO[C@@H](CN(C)S(=O)(=O)c2ccc(F)cc2)[C@H](C)CN([C@@H](C)CO)C(=O)c2cc(NS(=O)(=O)c3ccc(Cl)cc3)ccc2O1`, the cytotoxicity call was “inactive”. `C[C@@H]1CN([C@H](C)CO)C(=O)CCCn2nncc2CO[C@H]1CN(C)S(=O)(=O)c1ccc(Oc2ccccc2)cc1` was tested, and the cytotoxicity call was “inactive”. For `C[C@@H]1CCCCO[C@H](CN(C)Cc2ccc(C(F)(F)F)cc2)[C@@H](C)CN([C@H](C)CO)C(=O)c2cc(NC(=O)CCC(F)(F)F)ccc2O1`, the cytotoxicity call was “inactive”. With `C[C@H]1CN([C@@H](C)CO)C(=O)Cc2cc(NC(=O)Nc3cccc4c3CCCC4)ccc2O[C@H]1CN(C)S(=O)(=O)c1ccc(Oc2ccccc2)cc1` the cytotoxicity call was “active”. For `O=C(O)C[C@H]1Oc2ccccc2NC1=O`, the cytotoxicity call was “inactive”. In the case of `Nc1ccc(/C=C/C(=O)NCc2cc3cc(-c4ccc(C(=O)N5CCC(F)(F)CC5)cc4)cc(-c4ccc(F)cc4)c3o2)cn1`, the cytotoxicity call is reported as “active”. In the case of `CC(=O)N(C[C@@H](O)CO)c1c(I)c(C(=O)NC[C@@H](O)CO)c(I)c(C(=O)NC[C@@H](O)CO)c1I`, the cytotoxicity call is reported as “inactive”. With `CN1CCCN=C1C=Cc1cccs1.O=C(O)c1cc2ccccc2c(Cc2c(O)c(C(=O)O)cc3ccccc23)c1O` the cytotoxicity call was “inactive”. `C[C@@H]1O[C@@H](O)[C@H](O)[C@H](O)[C@H]1O` was tested, and the cytotoxicity call was “inactive”. For `C[C@@H]1CN([C@H](C)CO)C(=O)c2cc(NC(=O)CCCN(C)C)ccc2O[C@@H](C)CCCCO[C@H]1CN(C)Cc1ccc(C(F)(F)F)cc1`, the cytotoxicity call was “inactive”. `CO[C@H]1/C=C\C=C(/C)C(=O)NC2=CC(=O)C=C(C2=O)[C@H](OC)[C@@H](C)C[C@H](OC)[C@H](O)[C@@H](C)/C=C(\C)[C@@H]1OC(N)=O` was tested, and the cytotoxicity call was “inactive”. For `COc1ccc2c(=O)cc(-c3ccccc3OC)oc2c1`, the cytotoxicity call was “inactive”. With `C[C@H]1CN([C@@H](C)CO)C(=O)Cc2cc(NC(=O)NC3CCCCC3)ccc2O[C@H]1CN(C)S(C)(=O)=O` the cytotoxicity call was “inactive”. For `COc1ccc(CCNC(=O)[C@@H]2c3ccccc3C(=O)N(CC34CC5CC(CC(C5)C3)C4)[C@H]2c2ccc(CO)cc2)cc1`, the cytotoxicity call was “inactive”. With `C[C@H]1CN([C@@H](C)CO)C(=O)c2cc(NC(=O)C3CC3)ccc2O[C@H]1CN(C)S(=O)(=O)c1cccs1` the cytotoxicity call was “inactive”. In the case of `COc1ccc(CN(C)C[C@@H]2OCCCC[C@@H](C)Oc3ccc(NC(=O)Nc4ccc(OC)cc4)cc3C(=O)N([C@@H](C)CO)C[C@H]2C)cc1`, the cytotoxicity call is reported as “inactive”. In the case of `Cl.NCCCCC(N)C(=O)O` (stereo unspecified), the cytotoxicity call is reported as “inactive”. With `C[C@@H]1CN([C@H](C)CO)C(=O)c2cc(NC(=O)c3ccccc3)ccc2O[C@@H](C)CCCCO[C@@H]1CN(C)C(=O)Nc1cccc2ccccc12` the cytotoxicity call was “inactive”. In the case of `COc1ccc(CN(C)C[C@@H]2Oc3ccc(NC(=O)Nc4ccc(C(F)(F)F)cc4)cc3CC(=O)N([C@@H](C)CO)C[C@@H]2C)cc1`, the cytotoxicity call is reported as “inactive”. In the case of `Cc1ccc(S(=O)(=O)N(C)C[C@@H]2OCCCC[C@@H](C)Oc3ccc(NC(=O)Nc4ccc(F)cc4)cc3C(=O)N([C@@H](C)CO)C[C@@H]2C)cc1`, the cytotoxicity call is reported as “inactive”. `CC(C)NC(=O)Nc1ccc2c(c1)CC(=O)N([C@H](C)CO)C[C@H](C)[C@H](CN(C)S(=O)(=O)c1ccccc1)O2` was tested, and the cytotoxicity call was “inactive”. `CCS(=O)(=O)Nc1ccc2c(c1)C(=O)N(C)[C@H]1CC[C@H](CC(=O)NCc3ccc(OC)cc3)O[C@@H]1CO2` was tested, and the cytotoxicity call was “inactive”. `C[C@@H]1CCCCO[C@@H](CN(C)C(=O)CCC(F)(F)F)[C@@H](C)CN([C@@H](C)CO)C(=O)c2cc(NC(=O)Nc3ccc4c(c3)OCO4)ccc2O1` was tested, and the cytotoxicity call was “inactive”. With `COc1ccc(NC(=O)Nc2ccc3c(c2)C(=O)N([C@H](C)CO)C[C@@H](C)[C@H](CN(C)S(=O)(=O)c2ccc(C)cc2)OCCCC[C@@H](C)O3)cc1` the cytotoxicity call was “inactive”. In the case of `COc1ccc(NC(=O)Nc2ccc3c(c2)C(=O)N([C@@H](C)CO)C[C@@H](C)[C@@H](CN(C)S(=O)(=O)c2ccccc2)OCCCC[C@@H](C)O3)cc1`, the cytotoxicity call is reported as “inactive”. `CO[C@H](C(=O)N(C)C[C@H]1OCc2ccccc2-c2c(n(C)c3ccccc23)C(=O)N([C@@H](C)CO)C[C@@H]1C)c1ccccc1` was tested, and the cytotoxicity call was “inactive”. In the case of `C[C@@H]1CN([C@H](C)CO)C(=O)Cc2cc(NC(=O)Nc3ccc(F)cc3)ccc2O[C@H]1CN(C)Cc1ccc(Cl)c(Cl)c1`, the cytotoxicity call is reported as “inactive”. `C[C@H](CO)N1C[C@H](C)[C@@H](CN(C)Cc2ccc(C(F)(F)F)cc2)Oc2ccc(NC(=O)Nc3ccc(C(F)(F)F)cc3)cc2C1=O` was tested, and the cytotoxicity call was “inactive”. In the case of `CON=C(C(=O)NC1C(=O)N2C(C(=O)O)=C(CSC(=O)c3ccco3)CSC12)c1csc(N)n1.Cl` (stereo unspecified), the cytotoxicity call is reported as “inactive”. With `Cc1noc(C)c1S(=O)(=O)Nc1ccc2c(c1)C(=O)N([C@H](C)CO)C[C@H](C)[C@@H](CN(C)C(=O)Nc1ccccc1)O2` the cytotoxicity call was “inactive”. For `Cc1ccc(S(=O)(=O)N(C)C[C@H]2Oc3c(NC(=O)c4ccncc4)cccc3C(=O)N([C@@H](C)CO)C[C@@H]2C)cc1`, the cytotoxicity call was “inactive”. In the case of `C[C@@H]1CN([C@@H](C)CO)C(=O)c2cc(NC(=O)CCCN(C)C)ccc2O[C@@H](C)CCCCO[C@H]1CN(C)Cc1ccc(C(F)(F)F)cc1`, the cytotoxicity call is reported as “inactive”. In the case of `CC(C)=CCC/C(C)=C/CC/C(C)=C/CCC(=O)OC/C=C(\C)CCC=C(C)C`, the cytotoxicity call is reported as “inactive”. With `C[C@@H]1CN([C@@H](C)CO)C(=O)c2cc(NC(=O)C3CC3)ccc2O[C@@H]1CN(C)S(=O)(=O)c1cccs1` the cytotoxicity call was “inactive”. In the case of `Cc1ccc(S(=O)(=O)N(c2cccc(-n3cc(CCC(=O)NO)nn3)c2)S(=O)(=O)c2ccc(C)cc2)cc1`, the cytotoxicity call is reported as “active”. `O=S1(=O)CC[C@H](N2CCOCC2)C1` was tested, and the cytotoxicity call was “inactive”. In the case of `COc1ccc(NC(=O)Nc2ccc3c(c2)CC(=O)N([C@@H](C)CO)C[C@H](C)[C@H](CN(C)Cc2ccc(C(F)(F)F)cc2)O3)cc1`, the cytotoxicity call is reported as “active”. For `C[C@H](CO)N1C[C@H](C)[C@@H](CN(C)Cc2ccc(Oc3ccccc3)cc2)Oc2ccc(NS(=O)(=O)c3ccccc3)cc2C1=O`, the cytotoxicity call was “inactive”. In the case of `CCOC(=O)C[n+]1ccccc1C`, the cytotoxicity call is reported as “inactive”. In the case of `CC(C)NC(=O)N(C)C[C@H]1Oc2ccc(NS(=O)(=O)c3ccc(F)cc3)cc2CC(=O)N([C@@H](C)CO)C[C@@H]1C`, the cytotoxicity call is reported as “inactive”. With `COc1ccc(N)cn1` the cytotoxicity call was “inactive”. With `CC(C)C[C@@H](NC(=O)[C@@H](C)N)C(=O)O` the cytotoxicity call was “inactive”. `COc1ccc2cc1Oc1ccc(cc1)C[C@H]1c3c(cc4c(c3Oc3cc5c(cc3OC)CCN(C)[C@@H]5C2)OCO4)CCN1C` was tested, and the cytotoxicity call was “inactive”. For `CC(C)NC(=O)N(C)C[C@@H]1OCCCC[C@@H](C)Oc2ccc(NC(=O)Nc3ccc(F)cc3)cc2C(=O)N([C@H](C)CO)C[C@H]1C`, the cytotoxicity call was “inactive”. In the case of `C[C@@H]1CN([C@H](C)CO)C(=O)c2cc(NC(=O)Cc3ccccc3)ccc2O[C@@H](C)CCCCO[C@@H]1CN(C)C(=O)NC1CCCCC1`, the cytotoxicity call is reported as “inactive”. In the case of `C[C@H](CO)N1C[C@H](C)[C@H](CN(C)Cc2ccc(C(=O)O)cc2)Oc2c(NC(=O)C3CC3)cccc2C1=O`, the cytotoxicity call is reported as “inactive”. In the case of `C[C@@H]1CN([C@H](C)CO)C(=O)c2cc(NS(=O)(=O)c3ccc(F)cc3)ccc2O[C@@H]1CN(C)Cc1ccncc1`, the cytotoxicity call is reported as “inactive”. `CO[C@@H](CN(C)C(=O)C1CCOCC1)[C@@H](C)CN(C(=O)Nc1ccc(C(F)(F)F)cc1)[C@@H](C)CO` was tested, and the cytotoxicity call was “inactive”. For `COc1ccccc1OCCNCC(O)COc1cccc2[nH]c3ccccc3c12` (stereo unspecified), the cytotoxicity call was “active”. In the case of `COc1ccc(CN(C)C[C@@H]2OCCCC[C@H](C)Oc3ccc(NC(=O)Nc4ccc(OC)cc4)cc3C(=O)N([C@@H](C)CO)C[C@@H]2C)cc1`, the cytotoxicity call is reported as “active”. In the case of `C[C@@H]1CN([C@H](C)CO)C(=O)c2c(c3ccccc3n2C)-c2ccccc2CO[C@@H]1CN(C)Cc1ccc2c(c1)OCCN2C`, the cytotoxicity call is reported as “active”.
